Assay results reported in PubChem BioAssay.
Calls of active or inactive are those of the source.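 Rule for the calls, unless noted: active = visually confirmed hit in the image check and inhibition above 20%; inconclusive = visually confirmed hit but inhibition not above 20%; inactive = no visual hit in the image check.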

Assays:
[1] = inhibitors of TNFa-induced NFkB p65 translocation, primary screen, imaging, HUVEC, MLSMR starter and 10KST1 sets (AID 438;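 active = inhibition above 20% together with a positive visual image hit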;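 note: compound added about 3h40 before a 20 min TNFalpha stimulation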;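 for inhibition: signal is the nuclear over cytoplasmic p65 intensity ratio per well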); settings: HUVEC TNFa-induced p65 nuclear translocation; cell count: measured here: nuclei count (cytotoxicity indicator), at 2.08 µM; inhibition: at 2 µM, stronger effect = higher value, 0% TNFa-plus-vehicle, 100% no-TNFa wells
[2] = inhibitors of mutant huntingtin aggregation, primary screen, imaging, exon1htt(103Q)mCFP cells, high-content imaging (AID 483;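 active = visual image review flags a hit and inhibition of aggregation exceeds 20%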;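 note: compound exposure lasted 3 days before fixation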;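 for nuclei count: percent of the per-plate median nuclei count of sample wells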); settings: exon1htt(103Q)mCFP cell line, aggregate imaging, at 2 µM; inhibition of aggregation: stronger effect = higher value; nuclei count: measured here: cell count, toxicity
[3] = inhibitors of E-selectin induction by TNFa, primary screen, imaging, HUVEC, immunofluorescence, MLSMR starter and 10KST1 sets (AID 487); settings: HUVEC TNFalpha-induced E-selectin immunofluorescence imaging, at 2 µM; inhibition: stronger effect = higher value; nuclei count: measured here: cell number, toxicity;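 for inhibition: signal is fraction of cell area covered by stained E-selectin grains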;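 for nuclei count: 100% = median nuclei count of all wells on the same plate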
[4] = molecular target: Voltage-gated potassium channel subunit beta-2 (Rattus norvegicus) (UniProt P62483); assay: KvBeta enzyme negative modulators, primary screen, biochemical, NADPH fluorescence (AID 622;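 active = fluorescence slope higher than the sample average by over 3 SD, cut at about -0.22 in these data, passing the limit was not always enough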;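 note: slope of raw intensity against log time taken from 70 to 1610 s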); settings: recombinant KvBeta, 4-cyanobenzaldehyde reduction, at 10 µM, stronger effect = higher value
[5] = molecular target: Voltage-gated potassium channel subunit beta-2 (Rattus norvegicus) (UniProt P62483); assay: KvBeta positive modulators, primary screen, biochemical, NADPH fluorescence (AID 623;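 active = NADPH fluorescence slope more negative than the mean of all samples by about 3 SD, 99.7% confidence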;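 note: fluorescence intensity change per second fitted from 20 to 320 s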); settings: Recombinant KvBeta, NADPH fluorescence decrease slope, 10 min; at 10 µM; stronger effect = lower value
[6] = molecular target: Alpha-2C adrenergic receptor (Homo sapiens) (UniProt P18825); assay: modulators of alpha2C/GIRK thallium flux, primary screen, cell-based, HEK293 alpha2C/GIRK1/2 (AID 624;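 active = fluorescence slope after compound addition differing from the mean of all screened samples at 99.7% confidence, in either direction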;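 note: slope of fluorescence ratio to pre-addition baseline per second over 15 to 24 s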); settings: thallium flux BTC fluorescence, at 10 µM, actives lie on both sides
[7] = inhibitors of Sendai virus-induced IRF3 signaling, primary screen, TLR/RLR signaling modifier project, cell-based, Sendai virus stimulus, luciferase, 10K MLSCN set (AID 602276;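 active = inhibition at or above 50% at 10 µM; inactive = inhibition below 50%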;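 note: firefly luciferase from ISG56 promoter only with Renilla not read in this screen; 0% = Sendai virus plus DMSO and 100% = medium plus DMSO without virus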); settings: HEK293 RL24 IRF3 luciferase reporter, at 10 µM, stronger effect = higher value
[8] = inhibitors of poly I:C-induced TLR3 signaling, primary screen, cell-based, poly I:C stimulus, luciferase, 10K MLSCN set (AID 602277;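 active = inhibition of the reporter signal at or above 50%; inactive = inhibition below 50%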); settings: HEK293-TLR3 RL24 IRF3 luciferase reporter, at 10 µM, stronger effect = higher value

Sequence of Alpha-2C adrenergic receptor (Homo sapiens) (P18825 whole entry, looked up): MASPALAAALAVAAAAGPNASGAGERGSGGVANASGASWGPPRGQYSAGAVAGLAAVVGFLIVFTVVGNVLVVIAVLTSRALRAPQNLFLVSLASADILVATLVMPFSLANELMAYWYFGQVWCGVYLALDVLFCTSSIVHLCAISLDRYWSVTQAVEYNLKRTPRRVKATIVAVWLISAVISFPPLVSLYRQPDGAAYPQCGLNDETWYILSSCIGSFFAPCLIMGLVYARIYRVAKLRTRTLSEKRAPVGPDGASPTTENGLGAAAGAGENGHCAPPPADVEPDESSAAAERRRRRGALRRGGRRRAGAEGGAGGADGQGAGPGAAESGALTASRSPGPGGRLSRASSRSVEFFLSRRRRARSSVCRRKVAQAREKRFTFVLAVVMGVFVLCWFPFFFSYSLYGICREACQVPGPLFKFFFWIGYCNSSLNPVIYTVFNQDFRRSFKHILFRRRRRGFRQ
Sequence of Voltage-gated potassium channel subunit beta-2 (Rattus norvegicus) (P62483 whole entry, looked up): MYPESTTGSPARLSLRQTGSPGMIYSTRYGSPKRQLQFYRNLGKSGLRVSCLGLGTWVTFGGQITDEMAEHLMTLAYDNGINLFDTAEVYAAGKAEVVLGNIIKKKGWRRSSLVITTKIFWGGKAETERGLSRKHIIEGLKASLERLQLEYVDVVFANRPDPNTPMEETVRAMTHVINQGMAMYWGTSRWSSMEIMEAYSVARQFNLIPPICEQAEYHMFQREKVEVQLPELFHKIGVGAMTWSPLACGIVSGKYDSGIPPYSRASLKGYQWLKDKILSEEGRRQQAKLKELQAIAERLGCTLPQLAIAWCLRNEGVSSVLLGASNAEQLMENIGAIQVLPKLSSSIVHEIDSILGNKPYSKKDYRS

Q: Which results are given for `COc1ccc(C2(C(=O)Nc3c(C)n(C)n(-c4ccccc4)c3=O)CCCC2)cc1OC`?
A: cell count [1]: 712; inhibition [1]: 1.6% (inactive); inhibition of aggregation [2]: -9.8% (inactive); nuclei count [2]: 76.1%; inhibition [3]: -52.3% (inactive); nuclei count [3]: 104%; fluorescence slope [4]: -0.427 (inactive); NADPH fluorescence slope [5]: 2.3e-05 (inactive); slope [6]: 0.00772 (inactive); inhibition [7]: 13.1% (inactive); inhibition [8]: 14.9% (inactive)

Q: Which cell count [1] does the source give for `CCCNC(=O)C1CCN(S(=O)(=O)c2ccc3nc4c(c(C(=O)O)c3c2)CCCCC4)CC1` here?
A: 637

Q: And the inhibition [1]?
A: 1.3% (inactive)

Q: What about the inhibition of aggregation [2] of the same compound?
A: -1.8% (inactive)

Q: What about the nuclei count [2] of the same compound?
A: 119%

Q: And the inhibition [3]?
A: -26.6% (inactive)

Q: And the nuclei count [3]?
A: 118%

Q: What about the fluorescence slope [4] of the same compound?
A: -0.531 (inactive)

Q: What about the NADPH fluorescence slope [5] of the same compound?
A: 2e-05 (inactive)

Q: What about the slope [6] of the same compound?
A: 0.00704 (inactive)

Q: What about the inhibition [7] of the same compound?
A: 8.11% (inactive)

Q: And the inhibition [8]?
A: 12.8% (inactive)

Q: What does the source list for `Cc1ccc2occ(CN3CCN(c4ccccc4)CC3)c(=O)c2c1`?
A: cell count [1]: 258; inhibition [1]: -0.8% (inactive); inhibition of aggregation [2]: 14.3% (inactive); nuclei count [2]: 81.9%; inhibition [3]: -17% (inactive); nuclei count [3]: 93.3%; fluorescence slope [4]: -0.454 (inactive); NADPH fluorescence slope [5]: -1.6e-05 (inactive); slope [6]: 0.00585 (inactive); inhibition [7]: 15.8% (inactive); inhibition [8]: 18.1% (inactive)

Q: Which results are given for `COC(=O)Cn1c2ccccc2c2nc(C)sc21`?
A: cell count [1]: 350; inhibition [1]: 11.4% (inactive); inhibition of aggregation [2]: -14.3% (inactive); nuclei count [2]: 106%; inhibition [3]: -59.3% (inactive); nuclei count [3]: 125%; fluorescence slope [4]: -0.439 (inactive); NADPH fluorescence slope [5]: 7e-06 (inactive); slope [6]: 0.00472 (inactive); inhibition [7]: -14.8% (inactive); inhibition [8]: -8.31% (inactive)

Q: With `CCOC(=O)c1c(NC(=O)OC)sc2c1CCC2` as the compound, how does the cell count [1] read?
A: 496

Q: And the inhibition [1]?
A: -0.5% (inactive)

Q: And the inhibition of aggregation [2]?
A: 9.3% (inactive)

Q: And the nuclei count [2]?
A: 82.8%

Q: What about the inhibition [3] of the same compound?
A: -35.7% (inactive)

Q: What about the nuclei count [3] of the same compound?
A: 125%

Q: And the fluorescence slope [4]?
A: -0.535 (inactive)

Q: And the NADPH fluorescence slope [5]?
A: -1.5e-05 (inactive)

Q: What about the slope [6] of the same compound?
A: 0.00667 (inactive)

Q: And the inhibition [7]?
A: 7.95% (inactive)

Q: What about the inhibition [8] of the same compound?
A: 15.6% (inactive)

Q: With `CCc1nn(CC(=O)NCCCN2CCc3ccccc3C2)c(=O)c2cc3sccc3n12` as the compound, how does the cell count [1] read?
A: 811

Q: And the inhibition [1]?
A: -6.4% (inactive)

Q: And the inhibition of aggregation [2]?
A: 5.9% (inactive)

Q: What about the nuclei count [2] of the same compound?
A: 138%

Q: What about the inhibition [3] of the same compound?
A: -64% (inactive)

Q: What about the nuclei count [3] of the same compound?
A: 116%

Q: What about the fluorescence slope [4] of the same compound?
A: -0.602 (inactive)

Q: What about the NADPH fluorescence slope [5] of the same compound?
A: 9.3e-06 (inactive)

Q: What about the slope [6] of the same compound?
A: 0.00659 (inactive)

Q: And the inhibition [7]?
A: 2.67% (inactive)

Q: What about the inhibition [8] of the same compound?
A: 50.9% (active)

Q: What does the source list for `O=C(Cn1nc(Cc2cccnc2)c2ccccc2c1=O)Nc1ccc2c(c1)OCO2`?
A: cell count [1]: 576; inhibition [1]: 3% (inactive); inhibition of aggregation [2]: 22.2% (inactive); nuclei count [2]: 109%; inhibition [3]: -9.3% (inactive); nuclei count [3]: 98.3%; fluorescence slope [4]: -0.55 (inactive); NADPH fluorescence slope [5]: -3.9e-05 (inactive); slope [6]: 0.00644 (inactive); inhibition [7]: 10.9% (inactive); inhibition [8]: 18.1% (inactive)

Q: Which results are given for `Cc1ccc(C)c(N(CC(=O)NC2CCCC2)C(=O)CCCC(=O)Nc2ccccn2)c1`?
A: cell count [1]: 516; inhibition [1]: -18.3% (inactive); inhibition of aggregation [2]: 7.5% (inactive); nuclei count [2]: 93.9%; inhibition [3]: -50.6% (inactive); nuclei count [3]: 95.7%; fluorescence slope [4]: -0.539 (inactive); NADPH fluorescence slope [5]: -4.4e-05 (inactive); slope [6]: 0.00581 (inactive); inhibition [7]: 13.6% (inactive); inhibition [8]: 27.2% (inactive)

Q: Which results are given for `Cn1c(=O)cc(OCC(=O)NCCCN2CCN(Cc3ccccc3)CC2)c2ccccc21`?
A: cell count [1]: 505; inhibition [1]: -6.9% (inactive); inhibition of aggregation [2]: 4.5% (inactive); nuclei count [2]: 86.8%; inhibition [3]: -124% (inactive); nuclei count [3]: 135%; fluorescence slope [4]: -0.556 (inactive); NADPH fluorescence slope [5]: 2.6e-05 (inactive); slope [6]: 0.00749 (inactive); inhibition [7]: -11.8% (inactive); inhibition [8]: 31.2% (inactive)
